The source of these data is PubChem BioAssay AID624156 (Broad Institute, 2012).

The structures appear in SMILES notation. The campaign covered roughly 46,000 compounds. About 900 (2%) were called active. Roughly 1% stayed inconclusive and do not appear here. Shown is part of a subset that was picked to be rich in actives. Unmarked numbers belong to inactive results. Rule as the data show it: active = ROS induction above about 79% (passing the limit was not always enough); inconclusive = no clear call, values can overlap the other calls.

A short description of the assay: ROS inducers in U2OS cancer cells, primary screen, cell-based, H2DCF-DA fluorescence (AID 624156).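 Also: 0% = DMSO vehicle median and 100% = reference compound median.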 Conditions: at 10 µM, active compounds read high.
For `CC(C)C1Cc2c(sc3nc(SCC(=O)Nc4ccccc4)nc(N)c23)CO1` (configuration not stated), the ROS induction (% of piperlongumine) is 44%.
In the case of `Cc1cc(Sc2nnc(C)s2)c2ccccc2n1` it was 255% (active); in that of `CC1CCC(NC(=O)c2ccccc2C(=O)O)CC1` (configuration not stated), -7.64%.
In the case of `COc1ccc(NS(=O)(=O)c2ccc3c4c(cccc24)C(=O)S3)cc1` it was 35.7%; in that of `COc1ccc(NC(=S)NCC(c2ccccc2)c2c[nH]c3ccccc23)cc1` (configuration not stated), 4.82%.
Take `Cc1ccc2nc(Nc3ccccc3)cc(C)c2c1`: the ROS induction (% of piperlongumine) was 178% (active).
Next, `Cn1nnc(NC(=O)COc2ccc(Cl)cc2Cl)n1`: -1.96%.
Next, `CC(C)CC(C(=O)O)N1C(=O)c2ccccc2C1=O` (configuration not stated): -9.51%; `Cc1nn(C)cc1C(=O)c1ccccc1`: 36.5%.
Take `C[C@H]1CN([C@@H](C)CO)C(=O)c2cc(NC(=O)Cc3cn(C)c4ccccc34)ccc2O[C@@H]1CN(C)Cc1ccc(Cl)c(Cl)c1`: the ROS induction (% of piperlongumine) was 118% (active).
Next, `COc1ccc(C#Cc2ccc3c(c2)[C@]2(C(=O)N3)[C@H](c3ccccc3OCCO)N3[C@H](c4ccccc4)[C@H](c4ccccc4)OC(=O)[C@H]3[C@@H]2C(=O)N2CCCCCCC2)cc1`: -14.4%; `CC1CC(NC(=S)N(C)C)CC(C)(C)C1` (configuration not stated): -10.5%; `COCCCNC(=O)[C@@]1(Cc2ccccc2)COC(c2ccc(OCCCO)cc2)=N1`: 11.7%.
In the case of `COc1ccc(C)cc1S(=O)(=O)N1CCN(C)CC1` it was -20.4%; in that of `O=C(NCc1cccnc1)c1cnn2c(C(F)F)cc(-c3ccccc3)nc12`, 170% (active); in that of `Cc1c(S(=O)(=O)Nc2ccc(Cl)cc2)sc2ccc(Cl)cc12`, -12.9%.
Consider `Cc1cc(C(C)(C)C)cc(S(=O)(=O)Nc2ccc(C(=O)N3CCC(C)CC3)cc2)c1C`, for which the ROS induction (% of piperlongumine) is 5.57%.
In the case of `Cc1ccccc1NC(=O)NC(=O)CC#N` it was -16.4%.
`C[C@@H]1CCCCO[C@H](CN(C)S(=O)(=O)c2cccs2)[C@@H](C)CN([C@H](C)CO)C(=O)c2cc(NC(=O)Nc3ccccc3)ccc2O1`: the ROS induction (% of piperlongumine) is 37.3%.
In the case of `O=C(COC(=O)c1cc2ccccc2cc1O)c1ccc(OCc2ccccc2)cc1` it was 6.42%; in that of `O=[N+]([O-])c1ccc(NCCNc2nc3ccccc3nc2N2CCOCC2)cc1`, 61%.
In the case of `C[C@@H]1CN([C@H](C)CO)C(=O)c2cccc(NS(=O)(=O)c3ccc(F)cc3)c2O[C@H]1CN(C)Cc1ccc(Oc2ccccc2)cc1`, the ROS induction (% of piperlongumine) was 102% (active).
